This passage reports outcome and AC50 results from PubChem BioAssay (EPA / NIEHS).

Structures are written as SMILES. Several values for one entry are separate records, joined by “and”; a condition that tells them apart may be missing. Equal entries are not always repeated. Some compounds were tested as several samples or in several runs, with calls that do not always agree. Activity calls are given as the source filed them. The calls were made as follows: active = hit-call score of the fitted dose curve at least 0.9, where 1 is the maximum; inactive = score below 0.9.

Experiment [1] in a line: BSK_CASM3C_SRB: Viability Assessment in the BioMAP Diversity Plus: CASM3C Assay (AID 2283050).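 Also: cells exposed to compound for 24 h.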 The conditions noted are these: primary human coronary artery smooth muscle cells.
Read-out in experiment [2]: Thrombomodulin, THBD (gene 7056)
The experiment can be described thus: BSK_CASM3C_Thrombomodulin: BioMAP Diversity Plus: CASM3C Assay for Thrombomodulin Biomarker Activity (AID 2283051).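 Also: thrombomodulin protein level measured by ELISA 24 h after dosing.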 The conditions noted are these: primary human coronary artery smooth muscle cells; actives raise or lower the signal.

Read-out in experiment [3]: Tissue Factor, F3 (gene 2152)
The experiment can be described thus: BSK_CASM3C_TissueFactor: BioMAP Diversity Plus: CASM3C Assay for Tissue Factor Biomarker Activity (AID 2283052).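 Also: cell surface tissue factor protein level read by ELISA.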 The conditions noted are these: primary human coronary artery smooth muscle cells; actives raise or lower the signal.

Read-out in experiment [4]: Urokinase-type plasminogen activator receptor (uPAR), PLAUR (gene 5329)
Nature of the experiment: BSK_CASM3C_uPAR: BioMAP Diversity Plus: CASM3C Assay for Urokinase-type plasminogen activator receptor (uPAR) Biomarker Activity (AID 2283054).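 Also: cell-surface uPAR protein level quantified by ELISA.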 The conditions noted are these: primary human coronary artery smooth muscle cells; actives raise or lower the signal.

Read-out in experiment [5]: Vascular cell adhesion molecule 1 (VCAM1), VCAM1 (gene 7412)
The experiment can be described thus: BSK_CASM3C_VCAM1: BioMAP Diversity Plus: CASM3C Assay for Vascular cell adhesion molecule 1 (VCAM1) Biomarker Activity (AID 2283055).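 Also: VCAM-1 protein level quantified by ELISA on the cells.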 The following applies: primary human coronary artery smooth muscle cells; actives raise or lower the signal.

Read-out in experiment [6]: Collagen III, COL3A1 (gene 1281)
The experiment can be described thus: BSK_hDFCGF_CollagenIII: BioMAP Diversity Plus: hDFCGF Assay for Collagen III Biomarker Activity (AID 2283056). The conditions noted are these: primary human foreskin fibroblasts; actives raise or lower the signal. Put shortly:
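Cells: human foreskin fibroblasts, primary. Dosing followed by 24 h incubation, then ELISA for collagen III. Both increases and decreases scored relative to DMSO.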

Read-out in experiment [7]: Epidermal growth factor receptor (EGFR), EGFR (gene 1956)
Nature of the experiment: BSK_hDFCGF_EGFR: BioMAP Diversity Plus: hDFCGF Assay for Epidermal growth factor receptor (EGFR) Biomarker Activity (AID 2283057). The conditions noted are these: primary human foreskin fibroblasts; actives raise or lower the signal. Put shortly: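 hDFCGF system, primary human foreskin fibroblasts; compound 24 h; EGFR measured by ELISA; DMSO = negative control/baseline; bidirectional fitting.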

Read-out in experiment [8]: Interleukin-8 (IL8), CXCL8 (gene 3576)
Nature of the experiment: BSK_hDFCGF_IL8: BioMAP Diversity Plus: hDFCGF Assay for Interleukin-8 (IL8) Biomarker Activity (AID 2283058). The following applies: primary human foreskin fibroblasts; actives raise or lower the signal. The method, boiled down: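 IL-8 levels from compound-treated primary human fibroblasts were read by ELISA at 24 h, with DMSO serving as baseline for bidirectional fitting.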

Experiment [9] can be described thus: BSK_hDFCGF_Proliferation: Cell Proliferation Assessment in the BioMAP Diversity Plus: hDFCGF Assay (AID 2283059).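 Also: curves fitted for both rise and fall of signal versus DMSO baseline.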 The conditions noted are these: primary human foreskin fibroblasts. Put shortly: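 Steps: dose primary human dermal fibroblasts (foreskin); […] fix in 10% TCA; stain with 0.1% SRB; read 560 nm; fit gain or loss of signal against DMSO.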

Read-out in experiment [10]: Macrophage colony-stimulating factor (MCSF), CSF1 (gene 1435)
Nature of the experiment: BSK_hDFCGF_MCSF: BioMAP Diversity Plus: hDFCGF Assay for Macrophage colony-stimulating factor (MCSF) Biomarker Activity (AID 2283060). The following applies: primary human foreskin fibroblasts; actives raise or lower the signal. Put shortly:
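M-CSF levels, determined by ELISA, are taken at 24 h after dosing human skin fibroblasts. Responses in either direction are fitted with DMSO serving as the baseline.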

The nature of experiment [11]: BSK_hDFCGF_SRB: Viability Assessment in the BioMAP Diversity Plus: hDFCGF Assay (AID 2283061).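 Also: cells exposed to compound for 24 h before the read.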 The conditions noted are these: primary human foreskin fibroblasts. The method, boiled down:
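Cells were dosed with test chemical, cultured 24 h, fixed with 10% TCA, then stained with 0.1% SRB and read at 560 nm. The fibroblasts were human foreskin primary cells, and DMSO served as baseline.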

Read-out in experiment [12]: TIMP metallopeptidase inhibitor 1 (TIMP1), TIMP1 (gene 7076)
The experiment can be described thus: BSK_hDFCGF_TIMP1: BioMAP Diversity Plus: hDFCGF Assay for TIMP metallopeptidase inhibitor 1 (TIMP1) Biomarker Activity (AID 2283062). The following applies: primary human foreskin fibroblasts; actives raise or lower the signal. The method, boiled down: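 Fibroblasts from human foreskin are treated with test chemical and harvested at 24 h. TIMP-1 is quantified by ELISA, and gain or loss of signal is scored against DMSO.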

Read-out in experiment [13]: Monokine induced gamma interferon (MIG), CXCL9 (gene 4283)
Nature of the experiment: BSK_hDFCGF_MIG: BioMAP Diversity Plus: hDFCGF Assay for Monokine induced gamma interferon (MIG) Biomarker Activity (AID 2283063). The following applies: primary human foreskin fibroblasts; actives raise or lower the signal. The method, boiled down: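 MIG signal, determined by ELISA, reflects 24 h chemical exposure of human skin primary fibroblasts. DMSO serves as negative control and baseline.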

Read-out in experiment [14]: Matrix Metallopeptidase 1 (MMP1), MMP1 (gene 4312)
Nature of the experiment: BSK_hDFCGF_MMP1: BioMAP Diversity Plus: hDFCGF Assay for Matrix Metallopeptidase 1 (MMP1) Biomarker Activity (AID 2283064). The following applies: primary human foreskin fibroblasts; actives raise or lower the signal. The method, boiled down:
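Primary human foreskin fibroblasts exposed to chemicals for 24 h; MMP1 measured by ELISA. Cytotoxicity tracked by SRB staining in parallel cultures; bidirectional fit relative to DMSO.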

Read-out in experiment [15]: Vascular cell adhesion molecule 1 (VCAM1), VCAM1 (gene 7412)
The experiment can be described thus: BSK_hDFCGF_VCAM1: BioMAP Diversity Plus: hDFCGF Assay for Vascular cell adhesion molecule 1 (VCAM1) Biomarker Activity (AID 2283065).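 As to AC50: VCAM-1 protein level quantified by ELISA after 24 h chemical exposure.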 The conditions noted are these: primary human foreskin fibroblasts; actives raise or lower the signal. Put shortly: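 Cells are dosed, cultured for 24 h, then VCAM-1 is quantified by ELISA; signal increases and decreases are both fitted relative to DMSO.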

Read-out in experiment [16]: Plasminogen activator inhibitor-1 (PAI1), SERPINE1 (gene 5054)
Nature of the experiment: BSK_hDFCGF_PAI1: BioMAP Diversity Plus: hDFCGF Assay for Plasminogen activator inhibitor-1 (PAI1) Biomarker Activity (AID 2283066). The following applies: primary human foreskin fibroblasts; actives raise or lower the signal. The method, boiled down:
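Primary dermal fibroblasts (human foreskin), hDFCGF system; compound 24 h; PAI-1 by ELISA; bidirectional fit vs DMSO control.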

Read-out in experiment [17]: Interferon-gamma inducible Protein 10 (IP10), CXCL10 (gene 3627)
Nature of the experiment: BSK_KF3CT_IP10: BioMAP Diversity Plus: KF3CT Assay for Interferon-gamma inducible Protein 10 (IP10) Biomarker Activity (AID 2283068). The following applies: primary human keratinocytes with fibroblasts; actives raise or lower the signal. The method, boiled down:
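KF3CT co-culture (keratinocytes + foreskin fibroblasts), 24 h compound, IP-10 by ELISA; bidirectional fit vs DMSO baseline.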

Experiment [18] in a line: BSK_KF3CT_SRB: Viability Assessment in the BioMAP Diversity Plus: KF3CT Assay (AID 2283069).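 Also: total protein by sulforhodamine B staining as a cytotoxicity measure; fitted for both signal gain and loss against DMSO baseline.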 The conditions noted are these: primary human keratinocytes with fibroblasts. Put shortly:
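Human keratinocyte and foreskin fibroblast co-culture exposed to chemical for 24 h. Total protein measured in parallel cultures by 0.1% sulforhodamine B staining after 10% TCA fixation, read at 560 nm; bidirectional fit relative to DMSO.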

Read-out in experiment [19]: Interferon-gamma inducible Protein 10 (IP10), CXCL10 (gene 3627)
The experiment can be described thus: BSK_hDFCGF_IP10: BioMAP Diversity Plus: hDFCGF Assay for Interferon-gamma inducible Protein 10 (IP10) Biomarker Activity (AID 2283053). The conditions noted are these: primary human foreskin fibroblasts; actives raise or lower the signal. The method, boiled down:
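Primary foreskin fibroblasts, human; 24 h compound exposure; IP-10 by ELISA; bidirectional fit vs DMSO.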

Read-out in experiment [20]: Intercellular Adhesion Molecule 1 (ICAM1), ICAM1 (gene 3383)
The experiment can be described thus: BSK_KF3CT_ICAM1: BioMAP Diversity Plus: KF3CT Assay for Intercellular Adhesion Molecule 1 (ICAM1) Biomarker Activity (AID 2283067). The following applies: primary human keratinocytes with fibroblasts; actives raise or lower the signal. The method, boiled down: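 Dose the keratinocyte/fibroblast co-culture, wait 24 h, measure ICAM-1 by ELISA, then fit increases or decreases against DMSO. Cytotoxicity is checked in parallel cultures by SRB total-protein staining.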

With `N#CN`, the outcome in experiment [1], in experiment [2], in experiment [3], in experiment [4], in [5] and in experiment [6] was inactive. The outcome in [7], in experiment [8], in experiment [9], in [10], in [11] and in experiment [12] was inactive. Moreover, the result in experiment [13], in experiment [14], in [15], in experiment [16], in experiment [17] and in experiment [18] was inactive.

With `ClC1C(Cl)C(Cl)C(Cl)C(Cl)C1Cl` (centres undefined), the AC50 in [1] was 35.2 µM (active); in experiment [4], 29 µM (active); in experiment [5], 32.2 µM (active) and 32.4 µM (active); in experiment [6] it was 20 µM (active); in [9] it was 28.1 µM (active) and 24.6 µM (active). Moreover, the result in experiment [1], in experiment [2], in experiment [3], in experiment [4], in experiment [5] and in experiment [6] was inactive. Further, the result in experiment [7], in experiment [8], in [9], in experiment [10], in experiment [11] and in experiment [12] was inactive. Also, the outcome in experiment [13], in [14], in [15], in experiment [17] and in experiment [18] was inactive.

Turning to `CC[C@H](C)[C@H]1O[C@]2(C=C[C@@H]1C)C[C@@H]1C[C@@H](C/C=C(\C)[C@@H](O[C@H]3C[C@H](OC)[C@@H](O[C@H]4C[C@H](OC)[C@@H](O)[C@H](C)O4)[C@H](C)O3)[C@@H](C)/C=C/C=C3\CO[C@@H]4[C@H](O)C(C)=C[C@@H](C(=O)O1)[C@]34O)O2` (tested in a mixture with another compound), the half-maximal activity concentration (AC50) was 15 µM (active) in experiment [1]; 10.7 µM (active) in experiment [19]; 12.2 µM (active) in experiment [4]; 15 µM (active) in [5]; 6.63 µM (active) in experiment [6]; 5.21 µM (active) in experiment [7]. Also, the AC50 in experiment [8] was 9.73 µM (active); in experiment [9], 5.3 µM (active); in experiment [10], 8.11 µM (active); in [11], 6.68 µM (active); in experiment [12], 9.96 µM (active); in experiment [13], 12.9 µM (active). Also, the half-maximal activity concentration (AC50) was 9.79 µM (active) in experiment [14]; 9.78 µM (active) in experiment [15]; 14.1 µM (active) in [20]; 12.5 µM (active) in [17]; 14.1 µM (active) in [18]. Also, the outcome in [2] and in experiment [3] was inactive.

As to `CN1CSC(=S)N(C)C1`, the result in [1], in experiment [2], in experiment [3], in experiment [4], in experiment [6] and in [7] was inactive. Further, the outcome in experiment [8], in experiment [11], in experiment [12], in experiment [14], in experiment [20] and in experiment [17] was inactive. Also, the result in [18] was inactive. The AC50 in experiment [19] is 16 µM (active); in [5] it was 20 µM (active); in [9], 13.5 µM (active); in [10] it was 10.6 µM (active); in [13], 14.1 µM (active); in [15] it was 9.28 µM (active).

Regarding `COC(=O)c1ccccc1CS(=O)(=O)NC(=O)Nc1nc(OC)cc(OC)n1`, the outcome in experiment [1], in experiment [2], in experiment [3], in [19], in experiment [4] and in experiment [5] was inactive. Moreover, the result in [6], in experiment [7], in experiment [8], in [9], in experiment [10] and in [11] was inactive. Further, the result in [12], in experiment [13], in [14], in [15], in experiment [17] and in experiment [18] was inactive.

With `COC(=O)c1ccccc1S(=O)(=O)NC(=O)N(C)c1nc(C)nc(OC)n1`, the result in experiment [1], in experiment [2], in experiment [3], in [4], in experiment [5] and in experiment [6] was inactive. For the same compound, the outcome in experiment [7], in experiment [8], in experiment [9], in [10], in experiment [11] and in experiment [12] was inactive. Further, the result in [13], in [14], in experiment [15], in experiment [17] and in experiment [18] was inactive. Further, the concentration at half-maximal activity (AC50) in [19] was 28.7 µM (active).

As a reminder, the AC50 is the midpoint of the concentration-response curve, whichever way the signal moves.
